According to PubChem BioAssay (Tox21):
Records with an inconclusive call do not appear. Calls of active or inactive are those of the source. Unless noted, the call rests on the fitted dose curve; in most records, active means well fitted curve in the direction sought with a large enough effect in the repeat runs; inconclusive means weak or mixed curves; inactive means no such curve, though single readings can be large; an effect the other way counts as inactive or inconclusive. Non-standard residues stand in square brackets, D forms with d. Residues, ends and D or L forms follow the SMILES beside them. *: point of attachment. Sta = CC(C)C[C@H](N)[C@@H](O)CC(=O)O; Isovaleryl = CC(C)CC(=O)*

Tests used:
[1] = qHTS assay to identify small molecule agonists of the sonic hedgehog signaling (Shh) pathway - cell viability counter screen (AID 1259366); further: nearly all actives have a fitted effect of over 50% in size
In short: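 Compounds in DMSO were pin-transferred onto 3T3 Gli1-Luc cells that had settled 4hr; plates then stood 24hr at 37C and 5% CO2. One hour before the end, CellTiter-Fluor was added and fluorescence recorded.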

[2] = qHTS assay to identify small molecule antagonists of the sonic hedgehog signaling (Shh) pathway - cell viability counter screen (AID 1259367); further: nearly all actives have a fitted effect of over 55% in size
In short: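 NIH/3T3-derived Gli1-Luc reporter cells, 2,000/well, plated 4 hr before compound addition, then stimulated with conditioned medium for 24 hr at 37C. Viability measured in the same wells by CellTiter-Fluor fluorescence, reagent added at 23 hr for 1 hr.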

[3] = qHTS assay to identify small molecule agonists of the sonic hedgehog signaling (Shh) pathway (AID 1259368; calls by dose curve; further: series mostly up to about 92 µM; nearly all actives have a fitted effect of over 15% in size)
In short: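 NIH/3T3-derived 3T3Gli1-Luc cells carrying a stably integrated Gli1 response element–firefly luciferase reporter were plated, left 4 hr at 37 C, then given compounds in DMSO for 24 hr. Luminescence was read 30 min after adding luciferase reagent.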

[4] = qHTS assay to identify small molecule antagonists of the sonic hedgehog signaling (Shh) pathway (AID 1259369; calls by dose curve; further: nearly all actives have a fitted effect of over 45% in size)
In short: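 NIH/3T3-derived 3T3Gli1-Luc cells with stably integrated Gli1-Luc reporter were preincubated 4hr at 37 C, then given compounds in DMSO plus Shh conditioned medium and incubated 24hr. Firefly luciferase luminescence read after 30min reagent at room temperature.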

[5] = qHTS assay to identify small molecule agonists of the androgen receptor (AR) signaling pathway in the presence of an antagonist - cell viability counter screen (AID 1259379);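 further: MDA-kb2 human breast cancer cells carrying an MMTV luciferase reporter; series mostly up to about 92 µM; nearly all actives have a fitted effect of over 25% in size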
In short: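 MDA-kb2 human breast carcinoma cells (stable MMTV-luciferase, AR/GR responsive) were seeded 3,000 cells/well, pre-incubated 5 hr at 37C without CO2, then given 3.0uM nilutamide and compounds at 15 concentrations for 16 hr. Viability was read by CellTiter-Fluor fluorescence.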

[6] = qHTS assay to identify small molecule antagonists of the estrogen receptor beta (ER-beta) signaling pathway - cell viability counter screen (AID 1259382);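 further: HEK293T cells carrying ER-beta-UAS-bla reporter stimulated with estradiol; series mostly up to about 92 µM; nearly all actives have a fitted effect of over 55% in size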
In short: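 ER-beta-UAS-bla HEK293T cells (2,000/well, 2% charcoal-stripped FBS) were pre-incubated 6 hr at 37C, then given compound plus 1nM final 17-beta-estradiol for 16 hr. Viability was read in the same wells by CellTiter-Glo luminescence after 30 min at room temperature.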

[7] = qHTS assay to identify small molecule agonists or antagonists of the thyroid stimulating hormone receptor (TSHR) signaling pathway - wild type cell line counter screen (AID 1259384; calls by dose curve)
In short: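 Wild-type Hek293 cells, 800/well, 18 h at 37C, then compound with Ro20-1724 for 30 min RT. cAMP by HTRF (cAMP-d2/anti-cAMP cryptate), 1 h RT, fluorescence read. 15 concentrations, triplicates.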

[8] = biological target: Thyrotropin receptor (Homo sapiens) (UniProt P16473); assay: qHTS assay to identify small molecule antagonists of the thyroid stimulating hormone receptor (TSHR) signaling pathway (AID 1259385; calls by dose curve; further: nearly all actives have a fitted effect of over 20% in size)
Sequence of Thyrotropin receptor (Homo sapiens) (P16473 whole entry, looked up): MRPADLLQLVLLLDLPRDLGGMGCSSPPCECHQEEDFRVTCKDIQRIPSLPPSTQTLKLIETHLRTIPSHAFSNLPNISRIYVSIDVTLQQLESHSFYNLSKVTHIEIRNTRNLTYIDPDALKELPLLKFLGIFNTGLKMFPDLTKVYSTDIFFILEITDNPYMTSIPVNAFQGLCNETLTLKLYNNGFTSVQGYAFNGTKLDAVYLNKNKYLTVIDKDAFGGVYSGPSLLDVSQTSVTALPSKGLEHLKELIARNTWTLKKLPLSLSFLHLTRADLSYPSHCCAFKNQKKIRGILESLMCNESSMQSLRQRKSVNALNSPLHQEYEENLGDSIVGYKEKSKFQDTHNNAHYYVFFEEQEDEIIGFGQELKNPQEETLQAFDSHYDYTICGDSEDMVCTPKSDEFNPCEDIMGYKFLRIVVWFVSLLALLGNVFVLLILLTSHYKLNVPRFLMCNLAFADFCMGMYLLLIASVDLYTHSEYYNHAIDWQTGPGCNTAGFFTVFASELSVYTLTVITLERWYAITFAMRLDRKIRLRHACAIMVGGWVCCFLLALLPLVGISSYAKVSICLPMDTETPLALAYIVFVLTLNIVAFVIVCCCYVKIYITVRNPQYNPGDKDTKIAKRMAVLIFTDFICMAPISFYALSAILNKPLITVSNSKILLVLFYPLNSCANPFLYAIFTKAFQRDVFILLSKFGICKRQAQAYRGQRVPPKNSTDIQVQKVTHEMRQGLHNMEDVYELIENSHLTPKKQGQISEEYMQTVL
In short: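 TSHR-HEK293 cells (800/well) plated 18 h, then compounds with Ro20-1724 and TSH at 1.5 ng/mL final, 30 min at room temperature. cAMP quantified by HTRF (cAMP-d2/anti-cAMP-cryptate, 1 h); 15 concentrations in triplicate.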

[9] = qHTS assay to identify small molecule agonists of the estrogen receptor alpha (ER-alpha) signaling pathway in the presence of an antagonist - cell viability counter screen (AID 1259386);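 further: series mostly up to about 92 µM; cells exposed to compounds for 22 h at 37 °C before the viability read; nearly all actives have a fitted effect of over 30% in size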
In short: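 VM7Luc4E2 cells (endogenous full-length ER-alpha, 4×ERE-luciferase) were held 5 days in phenol red-free medium with 10% charcoal-stripped FBS, plated, then given 10.0nM ICI-182,780 and compounds at 15 concentrations for 22hr at 37C; viability read by CellTiter-Fluor fluorescence.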

[10] = biological target: Progesterone receptor (Homo sapiens) (UniProt P06401); assay: qHTS assay to identify small molecule agonists of the progesterone receptor (PR) signaling pathway (AID 1346784; calls by dose curve; further: nearly all actives have a fitted effect of over 30% in size)
Sequence of Progesterone receptor (Homo sapiens) (P06401 whole entry, looked up): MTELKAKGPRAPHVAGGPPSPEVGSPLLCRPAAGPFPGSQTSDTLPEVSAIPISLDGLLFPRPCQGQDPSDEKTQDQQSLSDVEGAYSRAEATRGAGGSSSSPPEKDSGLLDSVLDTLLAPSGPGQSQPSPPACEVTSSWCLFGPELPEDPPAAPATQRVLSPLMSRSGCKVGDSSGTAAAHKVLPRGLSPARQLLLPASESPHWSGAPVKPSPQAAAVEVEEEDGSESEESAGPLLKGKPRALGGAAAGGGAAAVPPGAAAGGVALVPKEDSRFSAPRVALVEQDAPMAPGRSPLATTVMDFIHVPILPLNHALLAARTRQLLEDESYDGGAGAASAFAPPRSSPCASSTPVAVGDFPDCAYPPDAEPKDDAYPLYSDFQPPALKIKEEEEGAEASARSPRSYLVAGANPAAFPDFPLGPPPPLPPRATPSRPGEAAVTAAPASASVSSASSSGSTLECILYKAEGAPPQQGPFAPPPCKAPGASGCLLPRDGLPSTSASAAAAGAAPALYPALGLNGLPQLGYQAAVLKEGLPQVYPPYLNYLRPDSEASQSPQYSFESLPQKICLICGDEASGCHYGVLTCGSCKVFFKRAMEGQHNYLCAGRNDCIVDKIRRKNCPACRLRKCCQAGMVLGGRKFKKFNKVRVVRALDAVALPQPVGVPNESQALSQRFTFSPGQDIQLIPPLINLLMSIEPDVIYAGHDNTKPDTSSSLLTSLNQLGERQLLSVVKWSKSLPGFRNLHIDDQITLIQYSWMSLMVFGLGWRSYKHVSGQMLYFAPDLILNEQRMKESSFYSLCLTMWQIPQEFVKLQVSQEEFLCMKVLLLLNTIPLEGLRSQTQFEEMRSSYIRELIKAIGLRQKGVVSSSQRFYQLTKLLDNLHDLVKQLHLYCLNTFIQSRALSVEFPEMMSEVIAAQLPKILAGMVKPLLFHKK
In short: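 Fluorescence from LiveBLAzer B/G FRET substrate cleavage (2 hr, RT) reported PR activation in PR-UAS-bla HEK 293T cells treated 16 hr at 37C/5% CO2 with compounds; medium contained 2% charcoal-stripped FBS.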

[11] = biological target: Progesterone receptor (Homo sapiens) (UniProt P06401); assay: qHTS assay to identify small molecule antagonists of the progesterone receptor (PR) signaling pathway (AID 1346795; active means well fitted inhibition curve with a large enough effect in the signal ratio in the repeat runs, not every such curve was filed as active; the % refers to the signal ratio)
In short: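 Fluorescence intensity measured 2 hr after adding beta-lactamase FRET substrate to PR-UAS-bla HEK293T cells that had been co-treated 16 hr with compound and 1 nM R5020 (final concentration) in 2% charcoal-stripped FBS.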

[12] = qHTS assay to identify small molecule agonists of the progesterone receptor (PR) signaling pathway - cell viability counter screen (AID 1346799; calls by dose curve; further: nearly all actives have a fitted effect of over 45% in size)
In short: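 In parallel with the beta-lactamase readout, cytotoxicity toward PR-UAS-bla HEK293T cells was measured by CellTiter-Glo luminescence following 16 hr compound incubation in 2% charcoal-stripped FBS medium.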

[13] = qHTS assay to identify small molecule antagonists of the TGF-beta/Smad signaling pathway - cell viability counter screen (AID 1346824); further: nearly all actives have a fitted effect of over 50% in size
In short: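 SBE-bla HEK 293T cells, incubated overnight, then compound plus 0.25 ng/mL TGF-beta1 (stock added) for 5 hr at 37 C. Viability was read in the same wells by CellTiter-Glo luminescence after 30 min at room temperature.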

[14] = qHTS assay to identify small molecule agonists of the TGF-beta/Smad signaling pathway - cell viability counter screen (AID 1346829); further: top concentration of the series differs between compounds; nearly all actives have a fitted effect of over 45% in size
In short: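 CellTiter-Glo luminescence readout; SBE-bla HEK 293T cells, overnight plating, compound 5 hr at 37 C/5% CO2, then bla substrate 2 hr RT, then CellTiter-Glo 30 min RT.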

[15] = biological target: Estrogen receptor (Homo sapiens) (UniProt P03372); assay: qHTS assay to identify small molecule agonists of the estrogen receptor alpha (ER-alpha) signaling pathway in the presence of an antagonist (AID 1259383; calls by dose curve; further: top concentration of the series differs between compounds; nearly all actives have a fitted effect of over 15% in size)
Sequence of Estrogen receptor (Homo sapiens) (P03372 whole entry, looked up): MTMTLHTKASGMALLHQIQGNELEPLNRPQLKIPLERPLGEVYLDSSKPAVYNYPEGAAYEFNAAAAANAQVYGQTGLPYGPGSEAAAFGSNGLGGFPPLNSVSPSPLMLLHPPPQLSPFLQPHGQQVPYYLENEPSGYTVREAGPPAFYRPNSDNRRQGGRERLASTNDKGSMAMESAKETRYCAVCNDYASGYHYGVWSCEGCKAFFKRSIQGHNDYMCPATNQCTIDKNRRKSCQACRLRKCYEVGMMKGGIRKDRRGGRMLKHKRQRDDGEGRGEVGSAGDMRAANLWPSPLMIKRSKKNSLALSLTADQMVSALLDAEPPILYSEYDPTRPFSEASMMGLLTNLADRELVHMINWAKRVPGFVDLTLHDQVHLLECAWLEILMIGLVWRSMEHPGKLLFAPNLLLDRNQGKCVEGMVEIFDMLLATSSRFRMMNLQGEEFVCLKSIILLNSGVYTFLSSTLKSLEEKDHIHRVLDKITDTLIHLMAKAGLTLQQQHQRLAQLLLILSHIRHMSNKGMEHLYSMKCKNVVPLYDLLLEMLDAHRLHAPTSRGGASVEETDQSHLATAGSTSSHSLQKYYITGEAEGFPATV
In short: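 VM7Luc4E2 cells (endogenous full-length ER-alpha, 4×ERE-luciferase) were precultured 5 days in phenol red-free medium with 10% charcoal-stripped FBS, given 10.0nM ICI-182,780 (final), then treated with compounds at 15 concentrations for 22hr at 37C; luminescence read with ONE-Glo.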

[16] = qHTS assay to identify small molecule antagonists of the progesterone receptor (PR) signaling pathway - cell viability counter screen (AID 1346798); further: series mostly up to about 92 µM; nearly all actives have a fitted effect of over 50% in size
In short: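 CellTiter-Glo luminescence; PR-UAS-bla HEK293T, 3,000 cells/well; compound + R5020, 16 hr, 37C/5% CO2; 30 min RT before read.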

[17] = qHTS assay to identify small molecule agonists of the estrogen receptor beta (ER-beta) signaling pathway - cell viability counter screen (AID 1259380); further: nearly all actives have a fitted effect of over 30% in size
In short: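 ER-beta-UAS-bla HEK293T cells in medium with 2% charcoal-stripped FBS were preincubated 6 hr at 37C, dosed with compound in DMSO for 16 hr, then after the bla read, CellTiter-Glo was added for 30 min at room temperature; luminescence recorded.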

Measured: Potency

COc1cc(NS(=O)(=O)c2ccc(N)cc2)ncn1
inactive: [1] | [2] | [3] | [4] | [5] | [6] | [7] | [8] | [9] | [10] | [11] | [12] | [13] | [14]

CCCCCCCCCCCCCC(=O)OCC
inactive: [1] | [2] | [3] | [4] | [5] | [6] | [15] | [7] | [8] | [9] | [10] | [11] | [16] | [12] | [13]

Cc1ccccc1C#N
inactive: [1] | [2] | [3] | [4] | [5] | [17] | [15] | [7] | [8] | [9] | [10] | [11] | [16] | [12] | [13] | [14]

O=C(O)P(=O)(O)O
inactive: [1] | [2] | [3] | [4] | [5] | [6] | [7] | [8] | [9] | [10] | [11] | [16] | [13]

O=C1CCCc2c(O)cccc21
inactive: [1] | [2] | [3] | [4] | [5] | [17] | [6] | [15] | [9] | [16] | [12] | [13] | [14]

CC(=O)Oc1ccc(C(C)=O)cc1
inactive: [1] | [2] | [3] | [4] | [5] | [17] | [6] | [15] | [7] | [8] | [9] | [10] | [11] | [13] | [14]

CC(C)CC(=O)N[C@H](C(=O)N[C@H](C(=O)N[C@@H](CC(C)C)[C@@H](O)CC(=O)N[C@@H](C)C(=O)N[C@@H](CC(C)C)[C@@H](O)CC(=O)O)C(C)C)C(C)C (Isovaleryl-VV[Sta]A[Sta]-OH)
inactive: [1] | [2] | [3] | [4] | [5] | [6] | [7] | [8] | [9] | [16] | [12] | [13] | [14]

O=P(O)(O)C(O)(Cc1cccnc1)P(=O)(O)O
inactive: [1] | [2] | [3] | [4] | [5] | [17] | [15] | [9] | [10] | [12] | [13] | [14]

C[C@]12C=CC(=O)C=C1[C@@H](F)C[C@@H]1[C@@H]2[C@@H](O)C[C@@]2(C)[C@H]1CC[C@]2(O)C(=O)CO
inactive: [1] | [2] | [3] | [4] | [5] | [17] | [6] | [15] | [7] | [8] | [9] | [16] | [12] | [13] | [14]
